# Rab9 promoter act: qHTS Assay for Rab9 Promoter Activators; Huh7 Rab9 promoter-luciferase reporter, luminescence, 24 h; Potency, µM (highest dose often 9.22 µM), most hits filed as activators; hit rate 2.8% among 320,000; note: nearly all actives have a fitted effect of over 60% in size
#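 Steps: seed 1500 Huh7 Rab9-luc cells per well, rest 2 h at 37 °C; add compound in DMSO; incubate 24 h; add luciferase reagent, 10 min ambient; read luminescence.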
# ELG1 repair inh: qHTS screen for small molecules that inhibit ELG1-dependent DNA repair in human embryonic kidney (HEK293T) cells expressing luciferase-tagged ELG1; HEK293T ELG1-luciferase reporter, luminescence, 16 h; DNA damage induced by 5-fluorouridine; Potency, µM (series often up to 46.1 µM), actives largely listed as inhibitors; hit rate 2.3% among 330,000; AID 504467, 2011; note: nearly all actives have a fitted effect of over 55% in size
#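 Luminescence from the luciferase reporter, measured 30 min after ONE-Glo reagent at room temperature, was the read-out. Beforehand, 2,000 cells per well were exposed for 16 hr at 37 °C to 5-fluorouridine together with compound or vehicle.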
# ELG1 genotoxic: qHTS screen for small molecules that induce genotoxicity in human embryonic kidney (HEK293T) cells expressing luciferase-tagged ELG1 | hit rate 1.3% among 330,000 | Potency, µM (highest dose often 46 µM), usual class: activators | HEK293T ELG1-luciferase reporter, luminescence, 16 h; note: nearly all actives have a fitted effect of over 60% in size
#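 After overnight (16 hr) compound treatment at 37 °C, ELG1-luciferase HEK293T cells were lysed with ONE-Glo; luminescence quantified 30 min later at room temperature.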
# NPC1 promoter act: qHTS Assay for NPC1 Promoter Activators; Huh7 NPC1 promoter luciferase reporter, 24 h; Potency, µM (series often up to 9.22 µM), hits mostly activators; hit rate 2.4% among 320,000; AID 485313, 2010; note: nearly all actives have a fitted effect of over 60% in size
#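 Quantitative HTS used a cell-based reporter: Huh7 cells stably bearing the NPC1 promoter upstream of luciferase were treated with compounds for 24 h, and promoter activation was read as luminescence.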
# SMN2 splice enh: qHTS Assay for Enhancers of SMN2 Splice Variant Expression; HEK293 SMN2-luciferase splicing reporter, luminescence, 30-36 h; Potency, µM (doses to about 46.1 µM), hits mostly activators; hit rate 2.8% among 210,000; note: nearly all actives have a fitted effect of over 55% in size
#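 qHTS luciferase splicing reporter: luminescence rises when SMN2 exon 7 is included in transfected HEK293 cells. Compound exposure lasted 30-36 h at 37C, with 4.5 mM final sodium butyrate as control, followed by a ONE-Glo read.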
# FLuc counter: qHTS profiling assay for firefly luciferase inhibitor/activator using purifed enzyme and Km concentrations of substrates (counterscreen for miR-21 project); Luciferin 4-monooxygenase (Photinus pyralis), P08659; purified FLuc, Km substrates, luminescence inhibition; Potency, µM (doses to about 57.5 µM), actives largely listed as inhibitors; hit rate 6.9% among 360,000; AID 588342, 2011; note: nearly all actives have a fitted effect of over 55% in size
# Target sequence (P08659 whole entry, looked up): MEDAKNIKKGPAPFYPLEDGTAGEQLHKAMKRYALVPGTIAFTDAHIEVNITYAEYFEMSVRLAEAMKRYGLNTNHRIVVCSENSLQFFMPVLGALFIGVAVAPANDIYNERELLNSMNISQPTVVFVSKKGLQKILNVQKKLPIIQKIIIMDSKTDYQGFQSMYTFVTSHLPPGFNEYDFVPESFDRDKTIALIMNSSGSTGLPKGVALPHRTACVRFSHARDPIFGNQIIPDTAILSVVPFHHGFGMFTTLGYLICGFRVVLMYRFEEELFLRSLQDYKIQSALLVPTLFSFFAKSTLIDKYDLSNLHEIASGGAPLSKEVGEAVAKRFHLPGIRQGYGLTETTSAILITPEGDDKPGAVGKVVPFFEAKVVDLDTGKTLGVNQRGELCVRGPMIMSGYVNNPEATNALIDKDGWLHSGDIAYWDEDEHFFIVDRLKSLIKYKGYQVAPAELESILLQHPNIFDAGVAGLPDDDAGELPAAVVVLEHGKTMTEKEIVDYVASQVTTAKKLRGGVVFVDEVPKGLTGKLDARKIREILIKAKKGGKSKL
#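 Purified P. pyralis luciferase, 10 nM final, with Km-level 10 uM D-luciferin and 10 uM ATP in 50 mM Tris acetate pH 7.5, 10 mM Mg acetate, 0.01% Tween-20, 0.05% BSA; 6-point qHTS titration about 60 µM downward; luminescence read.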
# Numbers stand for hits; n = inactive; u = inconclusive; x = no result shown; [ ] = dose if it differs, or a comment. Rows were chosen to be rich in hits. Some 9.3% of all compounds tested hit in one or more screens of this group. Calls come from the whole dose curve; as a rule, active = well fitted curve in the direction sought with a large enough effect; inconclusive = small, poorly fitted or top-dose-only effect, or another doubt; inactive = no such curve, though single readings can be large; an effect the other way counts as inactive or inconclusive.
SMILES,Rab9 promoter act,ELG1 repair inh,ELG1 genotoxic,NPC1 promoter act,SMN2 splice enh,FLuc counter
O=C1CSC(=S)N1N=C1CCCCCC1,n,u,n,n,n,n
Cc1ccc(-c2nnc(NC(=O)C3=COCCO3)o2)c(C)c1,n,u,n,n,x,15µM
CCc1cc(=O)n2[nH]c(C)c(-c3ccc(OC)cc3)c2n1,n,n,n,n,x,n
Cc1cc(NC(=O)c2cc(-c3cccnc3)nc3c(C)c(C)ccc23)no1,n,23.1µM,n,n,n,n
CSc1ccc(S(=O)(=O)NCCCOC(C)C)cc1,n,n,n,n,x,n
O=C(Nc1cccc(Cl)c1)c1cc(-c2ccc3c(c2)OCCO3)on1,x,x,x,x,x,0.48µM
Cc1ccc(N/C=C2/Sc3ccccc3NC2=O)cc1,3.2µM,u,u,u,u,1.9µM
O=C(CCCNC(=O)c1ccc(Cl)cc1)Nc1ccccc1F,n,n,n,n,x,n
O=C(NCc1cccnc1)/C(=C\c1ccc(-c2ccc(Cl)c(Cl)c2)o1)S(=O)(=O)c1ccccc1,n,7.3µM,n,n,n,n
COc1ccc(NC(=O)CSc2nnc(-c3ccccc3C)n2N)cc1OC,n,n,n,n,x,n
O=C(CN1C(=O)NC2(CCCCCC2)C1=O)c1ccc2c(c1)OCCO2,2.82µM,u,4.11µM,2µM,17.8µM,9.53µM
Cc1cccc(-c2nc(C#N)c(N3CCCCCC3)o2)c1,n,u,16µM,n,u,11µM
c1coc(C2Nc3cccc4cccc(c34)N2)c1,n,n,n,n,n,26.9µM
COc1ccc2nc3oc(C(=O)N4CCC(C(N)=O)CC4)cc3cc2c1,n,u,n,n,n,n
Cc1ccc(/C=C/C(=O)Nc2ccc(S(=O)(=O)Nc3cc(C)nc(C)n3)cc2)cc1,n,n,n,n,x,11µM
Cc1cc(=O)oc2c(C)c(OCC(=O)N3CCN(C(=O)C4COc5ccccc5O4)CC3)ccc12 (stereo unspecified),n,u,n,n,x,n
COC(=O)c1ccc(C(=O)NC2CCCc3c2cnn3-c2cc(F)cc(F)c2)nc1 (stereo unspecified),n,21µM,n,n,x,n
COc1ccc(NC(=O)CN2CCC(C)CC2)c([N+](=O)[O-])c1,n,n,16µM,n,n,u
COc1cc2ccccc2nn1,n,n,n,n,x,n
CCOc1ccc(CN(C)CCc2ccccn2)cc1,n,n,n,n,n,n
CC(=O)Nc1ccc(NCc2cccs2)cc1,n,n,n,n,x,n
CCCN1CCC(NC(=O)c2cccc(Oc3ccccc3)c2)CC1,n,u,n,n,x,n
COC(=O)CSc1nnnn1-c1ccccc1,n,n,n,n,n,n
O=C(Nc1ccccc1Cl)c1ccccc1Cl,n,n,n,n,n,n
CCOC(=O)NC(=O)C(=CNc1ccccc1OC)C(=O)NC(=O)OCC,n,n,n,n,n,n
SMILES,Rab9 promoter act,ELG1 repair inh,ELG1 genotoxic,NPC1 promoter act,SMN2 splice enh,FLuc counter
CC(=O)N1N=C(c2ccc(C)cc2)CC1c1ccco1 (stereo unspecified),u,u,u,n,n,u
COc1ccc(CCNC(=O)Cn2ccc3cc(S(=O)(=O)N4CCCCC4)ccc32)cc1OC,x,x,x,x,x,n
CN1/C(=C\C=N\O)C(C)(C)c2ccccc21,n,n,n,n,n,n
CC(NC(=O)CN1CCc2ccccc21)c1ccccc1 (stereo unspecified),n,n,n,n,x,n
Cc1occc1C(=O)NNC(=S)Nc1ccccc1C(F)(F)F,2.8µM,u,n,u,u,n
CC(C)c1ccc(NC(=O)C2=CC=CN3CCS(=O)(=O)N=C23)cc1,n,u,u,n,x,u
COc1ccccc1Nc1nc(NCCC(C)C)nc(N)c1[N+](=O)[O-],n,21µM,n,n,x,n
CS(=O)(=O)c1cccc(C(=O)Nc2cccc(S(=O)(=O)N3CCCC3)c2)c1,n,n,n,n,x,n
COc1ccccc1N1CCN(/N=C/c2ccc(O)c(O)c2)CC1,n,n,u,n,u,u
O=C(Cn1ncc2c(=O)oc3ccccc3c21)Nc1nc2ccccc2s1,n,n,n,n,n,n
O=c1cc(NS(=O)(=O)c2ccccc2)nc(SCc2ccc(Cl)cc2)[nH]1,n,u,23µM,n,n,n
CCOC(=O)C1(CCCc2ccccc2)CCN(C(=O)c2cnc(C)cn2)CC1,n,16µM,n,n,x,n
COc1ccc(C(=O)Nc2ccc(-c3nnn(CC(=O)N4CCN(C(=O)c5ccco5)CC4)n3)cc2)cc1,n,u,n,n,n,13µM
c1ccc2oc(NC3=NCN(C4CCCCC4)CN3)nc2c1,u,u,u,2.5µM,x,u
C/C(CC(=O)N1CCN(C=O)CC1)=N\NC(=O)c1ccc([N+](=O)[O-])cc1,n,n,n,n,x,u
NC(=O)N/N=C/c1ccccc1OC(=O)c1cc2ccccc2oc1=O,n,u,u,n,x,u
Cc1nnc(SCc2ccc(C(=O)Nc3cc(Cl)ccc3C)cc2)s1,n,n,n,n,n,15µM
Cc1ccc(Nc2nc(N3CCN(C)CC3)nc(N)c2[N+](=O)[O-])cc1C,n,8.2µM,n,n,n,n
O=[N+]([O-])c1ccc2c(c1)OCCOCCOCCOCCOCCOCCO2,n,n,n,n,n,n
Cc1ccc(S(=O)(=O)N2CCN(Cc3cc(=O)n4ccccc4n3)CC2)c(C)c1,n,7.3µM,n,n,x,n
COc1ccc(C(=O)COC(=O)c2ccc(N(C)C)cc2)cc1,u,n,n,n,n,n
COc1ccc(N2CC(=O)N(c3ccc(OC)c(OC)c3)CC2=O)cc1OC,n,n,n,n,x,n
CCC(CO)Nc1ncnc2c1cnn2-c1ccc(OC)cc1 (stereo unspecified),1µM,u,2.6µM,1µM,10µM,6.7µM
CCc1ccc(C(=O)CSc2nc3cc(S(=O)(=O)N4CCOCC4)ccc3n2CC)cc1,n,n,n,n,n,13.5µM
Cc1ccc(C(=O)CC2(O)C(=O)N(Cc3ccccc3)c3ccccc32)o1 (stereo unspecified),n,n,n,n,11.2µM,n
CCOC(=O)C1CCN(c2nc3c(S(=O)(=O)c4ccc(Br)cc4)nnn3c3ccsc23)CC1,x,x,x,x,x,n
CC(C)c1ccc(-c2noc(SCC(=O)N3CCCCC3C)n2)cc1 (stereo unspecified),x,x,x,x,x,3µM
Cc1nc2ccccc2c(=O)n1Cc1ccco1,n,n,n,n,x,n
COc1cccc(NC(=O)NC2CCCCCCC2)c1,u,u,u,3.5µM,x,11µM

# Bioassay records (PubChem BioAssay)
